Among all 190,000 compounds or so, about 1,300 (0.68%) were called active. The sample holds actives, similar compounds and a random draw of the others, so the mix is not that of the screen. Rule as the data show it: active = inhibition above about 50%; inactive = the rest.

Sequence of Mannose-6-phosphate isomerase (Homo sapiens) (P34949 whole entry, looked up): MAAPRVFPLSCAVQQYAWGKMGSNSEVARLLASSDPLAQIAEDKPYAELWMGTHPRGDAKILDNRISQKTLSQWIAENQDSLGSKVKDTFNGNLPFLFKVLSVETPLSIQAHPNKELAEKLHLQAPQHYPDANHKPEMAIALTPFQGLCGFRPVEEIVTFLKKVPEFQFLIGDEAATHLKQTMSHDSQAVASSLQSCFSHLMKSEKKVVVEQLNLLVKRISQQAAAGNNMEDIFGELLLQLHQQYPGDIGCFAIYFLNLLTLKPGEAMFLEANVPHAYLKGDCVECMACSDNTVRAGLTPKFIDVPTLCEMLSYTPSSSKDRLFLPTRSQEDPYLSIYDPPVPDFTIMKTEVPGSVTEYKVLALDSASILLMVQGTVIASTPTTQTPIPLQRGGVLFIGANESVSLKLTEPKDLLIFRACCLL

This assay addresses Mannose-6-phosphate isomerase (Homo sapiens) (UniProt P34949). As to the kind of experiment: human PMI inhibitors, high substrate, primary screen, biochemical, fluorescence intensity, high mannose 6-phosphate (AID 1220). Particulars: recombinant PMI enzyme, coupled fluorescence intensity; at 20 µM; stronger effect = higher value.
One may read the inhibition as the change of the read-out against control, counted positive when it falls. `NCCN=C1NS(=O)(=O)c2ccccc21`: the inhibition is 7.4% (inactive). For the molecule `Cc1ccc(NC(=O)c2ccn(C)n2)c(Br)c1`, the inhibition was 6% (inactive). Next, `Oc1ccccc1NCC(O)Cn1ccc2ccccc21` (stereo unspecified): 55.3% (active). In the case of `N#Cc1c(N2CCCCC2)nc(N2CCCCC2)c2c1CCN(Cc1ccccc1)C2`, the inhibition was 8% (inactive). Take `CC(C)C(=O)Nc1cccc(-c2csc(-c3ccccc3)n2)c1`: the inhibition is 11.9% (inactive). For the molecule `Cc1cc(C)c(S(=O)(=O)/N=C2/C=C(Sc3ncn[nH]3)C(=O)c3ccccc32)cc1C`, the inhibition was 90.3% (active). Regarding `COc1cnc(-c2ccccn2)nc1Oc1ccccc1`, the inhibition was 12.7% (inactive).

Turning to `COC(=O)c1ccc(N2CCOCC2)c(F)c1`, the inhibition is -3.2% (inactive). On to `O/N=C1/CCSc2ccccc21`, for which the inhibition was 9.7% (inactive). As to `CCc1nnc(NC(=O)CSc2nnc3c4ccccc4n(C)c3n2)s1`, the inhibition was 2% (inactive). In the case of `COc1cc2cnncc2cc1OC`, the inhibition is -4.8% (inactive). For the molecule `CCN1CCN(C(=O)c2ccccc2NS(=O)(=O)c2ccc(Cl)cc2)CC1`, the inhibition is -3.6% (inactive). Consider `Cc1c(C(=O)Nc2cccc3cccnc23)oc2ccccc12`, for which the inhibition is -0.2% (inactive). Regarding `O=S(=O)(Nc1ccccc1O)c1cccc2cccnc12`, the inhibition was 11.7% (inactive). Regarding `CC/C(=N/OC(=O)c1cccc(C)c1)C(=O)c1cccs1`, the inhibition is -0.6% (inactive). With `CC[C@H](C)C(C(=O)N1CCN(C(=O)OC(C)(C)C)CC1)n1cc(C(Cc2ccc(O)cc2)NC(=O)OC(C)(C)C)nn1` (stereo partly specified), the inhibition was 6.3% (inactive). Turning to `COc1ccc(CNCC(O)(c2ccccc2)c2ccccc2)cc1OC`, the inhibition was -0.4% (inactive). `COc1ccc(C)cc1NC(=O)CN(C)S(=O)(=O)c1cccs1`: the inhibition is 1.9% (inactive). Consider `O=[N+]([O-])c1ccccc1-c1ccc(/C=N/n2cnnc2)o1`, for which the inhibition was 51.1% (active).

For `CCCCC(=O)NC1(C(F)(F)F)C(=O)N(Cc2ccco2)C(C)=C1C(=O)OC` (stereo unspecified), the inhibition was 2.6% (inactive). Next, `O=C(c1cc(C(=O)c2ccco2)cc(C(=O)c2ccco2)c1)c1ccco1`: 6.2% (inactive). For `COc1cc(C(c2oc(CO)cc(=O)c2O)c2oc(CO)cc(=O)c2O)cc(OC)c1OC`, the inhibition is -11.4% (inactive). `Cc1c(N=c2scc(-c3ccccc3)n2C)c(=O)n(-c2ccccc2)n1C`: the inhibition was -10.5% (inactive). For `Brc1ccc2[nH]ncc2c1`, the inhibition is -2.5% (inactive).

Take `S=C(Nc1ccc2cn[nH]c2c1)Nc1ccccc1Cl`: the inhibition is 42.1% (inactive). Turning to `O=C1C=C(Nc2ccccc2)c2ccccc2C1=O`, the inhibition is 64.6% (active). On to `CSc1ccc(/C=N/NC(=O)CNc2cccc3ccccc23)cc1`, for which the inhibition was 17.1% (inactive). Turning to `Cc1cc(C)nc(NS(=O)(=O)c2ccc(NC(=O)CN3C(=O)C4CC=CCC4C3=O)cc2)n1` (stereo unspecified), the inhibition is -7.4% (inactive). Regarding `CC(C)(C)c1ccc(OCC(=O)N/N=C/c2ccsc2)cc1`, the inhibition is 54.9% (active).

For the molecule `Cc1ccc(N=Cc2ccc(N(C)C)cc2)cc1`, the inhibition was 9.3% (inactive). Next, `O=C(Nc1ccccc1)C1=C[C@H](c2csc3ccccc23)C[C@H](OCCCCO)O1`: 12.8% (inactive).

With `CNc1ccc(/C=C(\C#N)c2ccccn2)cc1[N+](=O)[O-]`, the inhibition is -3.1% (inactive). Consider `CC(=O)N1CC=C2C(C#N)=C(N)C(C#N)(C#N)C(CCc3ccccc3)C2C1` (stereo unspecified), for which the inhibition is 14% (inactive). On to `CC(C)(C)c1ccc(S(=O)(=O)N2CCCC2C(=O)N2CCOCC2)cc1` (stereo unspecified), for which the inhibition was 3.5% (inactive).

Regarding `COc1cccc2c1C(=O)c1ccc3ccccc3c1C2=O`, the inhibition was -81.6% (inactive). With `Cc1ccc(NC(=S)Nc2ccc3cn[nH]c3c2)cc1`, the inhibition is 57.8% (active). For the molecule `CCOC(=O)c1c(N/N=C/c2ccncc2)n[nH]c1C`, the inhibition is -0.3% (inactive). With `O=C(Cn1cncn1)NCc1ccc(Cl)cc1`, the inhibition was -13.3% (inactive). As to `C#CCNC(=O)C1=C[C@@H](c2ccc(C(F)(F)F)cc2)C[C@@H](OCCCCO)O1`, the inhibition was 38.5% (inactive). With `Cc1nn(-c2ccccc2)c(C)c1C(=O)OCC(=O)c1c(N)n(CC(C)C)c(=O)n(C)c1=O`, the inhibition is 4.3% (inactive). Turning to `COC(=O)c1cc(C(=O)OC)cc(-n2c(C)cc(C(=O)COC(=O)CNS(=O)(=O)c3ccc(C)cc3)c2C)c1`, the inhibition was 6.4% (inactive). Take `CCn1cc(C(=O)O)c(=O)c2cnc(N3CCN(C(=O)Nc4cccc5ccccc45)CC3)nc21`: the inhibition was 58.3% (active). As to `CC(C)C(=O)NC(=S)Nc1ccc(S(=O)(=O)NC(C)(C)C)cc1`, the inhibition is -1.7% (inactive). For the molecule `CC(=O)OCCCNc1cc(SCc2ccco2)c2nonc2c1[N+](=O)[O-]`, the inhibition was 40.1% (inactive). Consider `CC(=O)Nc1ccc(N(C(=O)CNC(=O)c2ccco2)C(C(=O)NCC2CCCO2)c2ccccc2)cc1` (stereo unspecified), for which the inhibition was -1.6% (inactive). Take `CCC(Sc1nc(C)cc(C)n1)C(=O)Nc1cc(C)on1` (stereo unspecified): the inhibition is -8.4% (inactive). Next, `CN(C)CCNC(=O)c1c(O)c2c([nH]c1=O)CCCC2`: 15.6% (inactive). `CCOC(=O)c1sc(NC(C)=O)c(C(=O)OCC)c1C`: the inhibition was 7.7% (inactive). Take `Cc1nnc(NC(=O)C(C)Oc2ccc3c(C)cc(=O)oc3c2)s1` (stereo unspecified): the inhibition is -8.9% (inactive). Next, `Cc1ccc(NC(=S)N2CCCN(Cc3ccc(F)cc3)C2)c(C)c1`: -3.7% (inactive); `CCn1c(SCC(=O)N/N=C/c2ccc(C)o2)nnc1-c1ccccc1`: 3.1% (inactive). Next, `Cc1ccc(NC2c3ncccc3C(=O)N2c2ccccc2C)cc1C` (stereo unspecified): -17.7% (inactive); `COC(=O)C1=C(C)N(C)C(=O)NC1c1ccc(O)c(Cl)c1` (stereo unspecified): 3.8% (inactive); `CC12CN3CC(C)(CN(C1)C3c1ccc3ccccc3c1O)C2=O` (stereo unspecified): 53.1% (active). `CCOC(=O)CC1C(=O)NCCN1S(=O)(=O)c1ccccc1` (stereo unspecified): the inhibition was -2.9% (inactive).

Consider `Cc1[nH][nH]c(=O)c1C(c1c(C)[nH][nH]c1=O)c1cn(Cc2cccc3ccccc23)c2ccccc12`, for which the inhibition was 56% (active). With `COCCn1c(C)cc(C(=O)COc2ccc(C)nc2[N+](=O)[O-])c1C`, the inhibition is 51.6% (active).

As for `Nc1nc(NCCCN2CCOCC2)nc(Nc2ccc(F)cc2)c1[N+](=O)[O-]`, the inhibition is -6.1% (inactive). On to `O=[N+]([O-])c1ccccc1S(=O)(=O)N1CCN(Cc2ccsc2)CC1`, for which the inhibition is 7.8% (inactive).

In the case of `COc1ccc2cc(/C=N/NC(=O)CN(c3ccccc3)S(=O)(=O)c3ccccc3)c(Cl)nc2c1`, the inhibition is 5.6% (inactive). Consider `CCOC(=O)COc1ccc(/C=C/[N+](=O)[O-])c(OCC(=O)OCC)c1`, for which the inhibition is 1.7% (inactive). For `O=S(=O)(c1ccc(Cl)cc1)N1CCN(c2ccc(N3CCOCC3)nn2)CC1`, the inhibition is -2.7% (inactive).

For the molecule `COc1ccc(-n2c(C)cc(C(=O)COc3ccc(C)nc3[N+](=O)[O-])c2C)cc1`, the inhibition was 41% (inactive).

As for `O=[N+]([O-])c1ccc2cn(-c3ccccc3)nc2c1`, the inhibition is -4.3% (inactive). `CCn1c(SCC(=O)N/N=C/C=C/c2ccco2)nnc1-c1ccccc1`: the inhibition was -8.3% (inactive). For `O=C(CCNc1ccc(F)cc1)c1cccc([N+](=O)[O-])c1`, the inhibition is 48.4% (inactive).

The values above are taken from PubChem BioAssay AID1220 (Sanford-Burnham Center for Chemical Genomics, 2008).
